PubChem BioAssay
“And” between values parts separate entries of the source, which are not always exact repeats. Equal entries are not always repeated. The source made the active and inactive calls. Unless noted, how the calls were made is not given here.

Key:
[1] = compound effects on lung adenocarcinoma cell viability – A549, calcein-AM fluorescence, 48 h, basal, profiling panel (AID 1162); settings: higher = more signal; further: test concentration not given here
[2] = compound effects on differentiated 3T3-L1 adipocyte viability – cell-based, 3T3-L1 adipocytes, calcein-AM fluorescence, 48 h, basal, profiling panel (AID 1163); settings: 3T3-L1 adipocytes viability, higher = more signal; further: test concentration not given here
[3] = compound effects on hepatocellular carcinoma cell viability – HepG2, calcein-AM fluorescence, 48 h, basal, profiling panel (AID 1164); settings: higher = more signal; further: test concentration not given here
[4] = compound effects on multiple myeloma cell viability – MM1S, calcein-AM fluorescence, 48 h, basal, profiling panel (AID 1165); settings: higher = more signal;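 further: viability of MM1S multiple myeloma cells under basal unstimulated conditions; test concentration not given here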
[5] = calcein-AM signal in unstimulated myeloma cells – cell-based, calcein-AM fluorescence, 48 h, PK04 Diversity Set, profiling panel (AID 1166); settings: RPMI8226 myeloma viability, higher = more signal;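 further: cells grown under basal conditions without added stimulus; test concentration not given here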
[6] = JC-1 mitochondrial signal, unstimulated HepG2 cells – cell-based, JC-1 fluorescence, 24 h, 100 nL compound, profiling panel (AID 1167); settings: HepG2 mitochondrial potential, higher = more signal; further: test concentration not given here
[7] = JC-1 mitochondrial signal, unstimulated adipocytes – cell-based, JC-1 fluorescence, 3T3-L1 adipocytes, 24 h, 100 nL compound, profiling panel (AID 1168); settings: JC-1 mitochondrial fluorescence, higher = more signal, called active from +8 up or from −8 down; further: test concentration not given here
[8] = JC-1 mitochondrial signal, unstimulated myeloma cells – cell-based, JC-1 fluorescence, RPMI8226, 24 h, 100 nL compound, profiling panel (AID 1169); settings: JC-1 mitochondrial potential fluorescence, higher = more signal; further: test concentration not given here
[9] = JC-1 mitochondrial signal, unstimulated MM1S myeloma – cell-based, JC-1 fluorescence, 24 h, 100 nL compound, profiling panel (AID 1170); settings: MM1S mitochondrial potential, higher = more signal; further: test concentration not given here
[10] = resazurin metabolic signal in A549 cells – cell-based, resazurin fluorescence, 24 h, PK04 Diversity Set, profiling panel (AID 1171); settings: A549 viability, higher = more signal, called active from +8 up or from −8 down; further: test concentration not given here
[11] = resazurin metabolic signal in HepG2 cells – cell-based, resazurin fluorescence, 24 h, PK04 Diversity Set, profiling panel (AID 1172); settings: HepG2 viability, higher = more signal; further: test concentration not given here
[12] = budding yeast growth changes without added modifier – OD600, strain BY4716, 24 h, basal condition, primary screen (AID 1173); settings: S. cerevisiae BY4716 growth, OD600, 24 h; higher = more signal, called active from +8 up or from −8 down
[13] = viability profiling in MM1S myeloma cells – cell-based, resazurin fluorescence, basal, 24 h, PK04 Diversity Set, profiling panel (AID 1174); settings: higher = more signal, called active from +8 up or from −8 down; further: test concentration not given here
[14] = target: Dihydroorotate dehydrogenase (quinone), mitochondrial (Plasmodium falciparum (isolate 3D7)) (UniProt Q08210); test: inhibition of P. falciparum DHODH – biochemical, C-terminal His tag, absorbance 600 nm, primary screen (AID 1175); settings: PfDHODH enzyme, DCIP absorbance 600 nm; higher = more signal, called active from +8 up or from −8 down;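 further: recombinant parasite enzyme with a five histidine tag at its C terminus; test concentration not given here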
[15] = inhibition of PAO1 biofilm formation – strain PAO1, LB-PBS medium, absorbance 600 nm, primary screen (AID 1176); further: test concentration not given here; settings: P. aeruginosa PAO1 growth/biofilm, A600, 12 h; higher = more signal
[16] = growth modulation of vineyard yeast isolate – strain RM11-1a, OD600, basal, 24 h, primary screen (AID 1177);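 further: cultures grown under basal conditions with no added stressor; test concentration not given here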; settings: S. cerevisiae RM11-1a growth, OD600, 24 h; higher = more signal, called active from +8 up or from −8 down
[17] = growth of efflux-deficient E. coli DRC39 – strain DRC39, OD650, 24 h, E. coli filamentation inducers, primary screen (AID 1178);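 further: growth measured as culture turbidity by optical density at 650 nm; test concentration not given here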; settings: E. coli DRC39 acrAB, higher = more signal, called active from +8 up or from −8 down
[18] = growth of efflux-deficient E. coli DRC39 – strain DRC39, OD650, 48 h, E. coli filamentation inducers, primary screen (AID 1179);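 further: screen aims at cell division blockers that make cells filament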; settings: E. coli DRC39 delta-acrAB growth, higher = more signal, called active from +8 up or from −8 down
[19] = viability profiling in RPMI8226 myeloma cells – cell-based, resazurin fluorescence, basal, 24 h, PK04 Diversity Set, profiling panel (AID 1180); settings: higher = more signal;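 further: RPMI8826 multiple myeloma cell line at 5000 cells per well; test concentration not given here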
[20] = target: E3 ubiquitin-protein ligase XIAP (Homo sapiens) (UniProt P98170); test: small molecules binding XIAP protein – biophysical, small-molecule microarray, fluorescence 635 nm, primary screen (AID 1181); settings: higher = more signal;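 further: score merges 667 nm emission and signal to noise over triplicate slides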
Sequence of E3 ubiquitin-protein ligase XIAP (Homo sapiens) (P98170 whole entry, looked up): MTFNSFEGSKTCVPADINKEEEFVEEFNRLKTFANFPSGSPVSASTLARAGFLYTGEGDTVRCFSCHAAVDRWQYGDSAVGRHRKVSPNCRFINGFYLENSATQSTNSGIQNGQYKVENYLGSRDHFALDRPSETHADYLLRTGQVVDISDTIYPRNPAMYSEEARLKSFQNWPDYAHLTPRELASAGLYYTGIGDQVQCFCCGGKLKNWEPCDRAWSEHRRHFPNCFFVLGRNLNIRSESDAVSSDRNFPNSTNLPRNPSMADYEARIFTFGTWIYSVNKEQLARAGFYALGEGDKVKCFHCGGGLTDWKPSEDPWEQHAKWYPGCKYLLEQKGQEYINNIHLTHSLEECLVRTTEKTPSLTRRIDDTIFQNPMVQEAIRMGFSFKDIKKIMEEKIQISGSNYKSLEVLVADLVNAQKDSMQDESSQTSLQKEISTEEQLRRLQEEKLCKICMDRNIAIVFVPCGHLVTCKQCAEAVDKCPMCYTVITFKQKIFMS

Sequence of Dihydroorotate dehydrogenase (quinone), mitochondrial (Plasmodium falciparum (isolate 3D7)) (Q08210 whole entry, looked up): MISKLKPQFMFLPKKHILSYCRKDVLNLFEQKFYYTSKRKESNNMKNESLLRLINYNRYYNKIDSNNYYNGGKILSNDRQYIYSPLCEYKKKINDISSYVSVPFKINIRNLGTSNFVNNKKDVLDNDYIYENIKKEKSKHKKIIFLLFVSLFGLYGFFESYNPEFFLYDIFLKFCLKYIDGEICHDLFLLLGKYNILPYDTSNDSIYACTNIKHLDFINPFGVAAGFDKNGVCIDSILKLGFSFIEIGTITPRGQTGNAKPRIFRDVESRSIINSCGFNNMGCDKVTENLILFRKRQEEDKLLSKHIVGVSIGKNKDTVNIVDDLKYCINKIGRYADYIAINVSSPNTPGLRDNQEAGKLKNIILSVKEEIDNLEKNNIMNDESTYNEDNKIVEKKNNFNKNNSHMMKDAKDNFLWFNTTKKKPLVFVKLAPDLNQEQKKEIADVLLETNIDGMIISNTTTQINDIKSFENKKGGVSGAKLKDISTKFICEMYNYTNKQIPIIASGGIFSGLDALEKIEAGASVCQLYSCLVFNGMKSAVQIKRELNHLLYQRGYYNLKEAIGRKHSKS

SMILES | z-score [1] | z-score [2] | z-score [3] | z-score [4] | z-score [5] | z-score [6] | z-score [7] | z-score [8] | z-score [9] | z-score [10] | z-score [11] | z-score [12] | z-score [13] | composite z-score [14] | z-score [15] | z-score [16] | z-score [17] | z-score [18] | z-score [19] | composite z-score [20]
C[C@@]1([C@@H](NC(=O)Cc2ccccc2)c2ccc(-c3ccccc3)cc2)C[C@H]1C1CCCCC1 | -2.72 and -1.23 and -1.42 | 0.765 and -0.0714 and -0.863 | -2.87 and -0.861 and -0.802 | -2.91 and -1.81 and -2 | -4.81 and -1.41 and -1.24 | -3.9 and -0.895 and 0.848 | 0.111 (inactive) and -0.332 (inactive) and -1.75 (inactive) | -0.936 and -0.586 and -0.431 | -1.71 and 0.0165 and -1.06 | -0.609 (inactive) and 3.96 (inactive) and -0.816 (inactive) | -1.11 and 1.82 and -1 | 0.332 (inactive) and 0.351 (inactive) and 1.3 (inactive) | -0.506 (inactive) and 1.03 (inactive) and -1.05 (inactive) | -4.04 (inactive) and -0.594 (inactive) and -0.535 (inactive) | 2.92 (inactive) and 1.4 (inactive) and 1.18 (inactive) | 1.75 (inactive) and 0.465 (inactive) and 1.58 (inactive) | -0.305 (inactive) and -0.278 (inactive) and -1.43 (inactive) | -0.0393 (inactive) and -0.777 (inactive) and -0.74 (inactive) | -3.36 and 2.84 and -1.47 | 0.102 and 0.0464 and -0.02
CCCNC(=O)OC[C@H]1O[C@H](CCON=C(C)CCN2CCc3nc(-c4ccccc4)c(-c4ccccc4)cc3C2)C=C[C@@H]1Oc1ccc(OC)cc1 | 1.18 | 0.723 | 0.27 | -0.893 | -0.794 | 4.79 | -1.65 (inactive) | 0.179 | 0.483 | 0.444 (inactive) | 0.0965 | -0.238 (inactive) | -0.53 (inactive) | 0.672 (inactive) | 0.347 (inactive) | 1.13 (inactive) | 0.324 (inactive) | -1.58 (inactive) | 0.0105 | -0.193
C=CCN(CCCC)C(=O)C1N(c2ccc(CCO)cc2)C(=O)C2C(C(=O)O)C3C=CC21O3 (stereo not given) | -0.635 and 0.444 | 0.79 and 0.378 | -0.97 and -0.116 | 0.853 and 1.11 | -0.0527 and 0.0382 | -0.63 and 0.869 | -0.915 (inactive) and 1.18 (inactive) | 0.16 and 0.0627 | 0.748 and 1.93 | -0.223 (inactive) and -0.442 (inactive) | 0.533 and -0.912 | -0.539 (inactive) and -0.275 (inactive) | -0.217 (inactive) and -0.801 (inactive) | -0.51 (inactive) and -1.02 (inactive) | 0.633 (inactive) and 0.276 (inactive) | -0.639 (inactive) and 0.159 (inactive) | 0.227 (inactive) and 0.473 (inactive) | -0.248 (inactive) and 0.25 (inactive) | -0.0068 and 0.0215 | -0.53 and 0.0871
C=CCN(CCCC)C(=O)C(c1cccs1)N(CCOCCO)C(=O)/C=C\C(=O)O (stereo not given) | 1.12 and 0.149 | 0.185 and -0.242 | 0.914 and 0.824 | 1.04 and 1.56 | 1.05 and -0.0726 | 0.644 and 1.03 | 0.713 (inactive) and 0.0219 (inactive) | 0.835 and 0.00316 | -1.11 and -0.822 | -0.557 (inactive) and -0.469 (inactive) | -0.313 and -1.09 | -0.8 (inactive) and 0.678 (inactive) | -0.0247 (inactive) and -0.0815 (inactive) | -1.49 (inactive) and -0.811 (inactive) | 0.0126 (inactive) and 0.177 (inactive) | -1.34 (inactive) and -1.13 (inactive) | 0.423 (inactive) and 0.0136 (inactive) | 0.629 (inactive) and 0.633 (inactive) | 0.0517 and 0.181 | -0.352 and -0.234
C=CCN(C(=O)C(c1cccs1)N(C(=O)/C=C\C(=O)O)c1ccc(CCO)cc1)C(C)(C)C (stereo not given) | -0.392 and -0.51 | -0.589 and -1.1 | -0.0749 and -0.55 | -1.18 and 0.821 | 0.3 and 0.317 | -0.178 and -0.341 | 0.529 (inactive) and -0.179 (inactive) | 0.185 and 0.0345 | 0.75 and 0.721 | -0.0762 (inactive) and -0.389 (inactive) | -0.388 and -0.35 | -2.06 (inactive) and -0.483 (inactive) | 0.448 (inactive) and 0.224 (inactive) | -2.45 (inactive) and -0.818 (inactive) | 0.289 (inactive) and -0.332 (inactive) | -0.0345 (inactive) and -0.122 (inactive) | 0.592 (inactive) and -0.113 (inactive) | 0.864 (inactive) and 0.356 (inactive) | 0.0456 and 0.0755 | -0.232 and -0.145
C=CCN(Cc1ccccc1)C(=O)C1N(CCCCCCO)C(=O)C2C(C(=O)O)C3C=CC21O3 (stereo not given) | -0.217 and 0.516 | 0.231 and 0.375 | -0.642 and -0.438 | -0.184 and -0.0762 | 0.462 and 1.64 | -0.678 and -0.391 | 0.201 (inactive) and 0.867 (inactive) | -0.0429 and 0.0701 | -0.252 and -0.0839 | -0.0083 (inactive) and 0.239 (inactive) | -0.29 and 0.875 | -0.356 (inactive) and -0.726 (inactive) | -0.231 (inactive) and 0.723 (inactive) | -0.248 (inactive) and -1.43 (inactive) | 0.95 (inactive) and 0.441 (inactive) | -0.325 (inactive) and -0.784 (inactive) | 0.0108 (inactive) and 0.14 (inactive) | -0.187 (inactive) and -0.172 (inactive) | -0.615 and 0.439 | 0.0898 and -0.395
